# Compounds with a hit are over-represented: about 22% of the library has one in this group of screens.
# Pf growth 48h: Primary qHTS for delayed death inhibitors of the malarial parasite plastid, 48 hour incubation; 310,000 compounds, 5.9% hits; P. falciparum luciferase growth in erythrocytes, 48 h; Potency, µM (doses to about 28.7 µM), hits mostly inhibitors
#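 Growth was read as firefly luciferase luminescence after a 48 h, 37 C, 5% CO2 exposure of compounds to reporter-bearing P. falciparum cultures (0.1% parasitemia, 2% hematocrit final) in Albumax-supplemented RPMI 1640.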
# Shiga inhibitor: A qHTS for Small Molecule Inhibitors of Shiga Toxin; Vero cells, Shiga toxin protein synthesis inhibition reporter; 290,000 compounds, 9.2% hits; inhibition, % at 38.7 µM; in the data active = inhibition mostly above about 28%, no sharp cut-off; inactive = mostly below about 43%
# Cycloheximide cs: Cycloheximide Counterscreen for Small Molecule Inhibitors of Shiga Toxin. max response, %. cell reporter, cycloheximide protein synthesis inhibition counterscreen. 300,000 compounds, 12% hits; in the data active = max response mostly above about 13%, no sharp cut-off; inactive = mostly below about 14%; also: read at 38.3 µM for the half of the compounds with a filed dose
# LmPK inh: qHTS Assay for Inhibitors of Leishmania Mexicana Pyruvate Kinase (LmPK); 290,000 compounds, 0.37% hits; AID 1721, 2009; Potency, µM (titrated, usually from 57.5 µM), actives largely listed as inhibitors; purified LmPK, Kinase-Glo ATP luminescence, 1 h
# Target sequence (Q27686 whole entry, looked up): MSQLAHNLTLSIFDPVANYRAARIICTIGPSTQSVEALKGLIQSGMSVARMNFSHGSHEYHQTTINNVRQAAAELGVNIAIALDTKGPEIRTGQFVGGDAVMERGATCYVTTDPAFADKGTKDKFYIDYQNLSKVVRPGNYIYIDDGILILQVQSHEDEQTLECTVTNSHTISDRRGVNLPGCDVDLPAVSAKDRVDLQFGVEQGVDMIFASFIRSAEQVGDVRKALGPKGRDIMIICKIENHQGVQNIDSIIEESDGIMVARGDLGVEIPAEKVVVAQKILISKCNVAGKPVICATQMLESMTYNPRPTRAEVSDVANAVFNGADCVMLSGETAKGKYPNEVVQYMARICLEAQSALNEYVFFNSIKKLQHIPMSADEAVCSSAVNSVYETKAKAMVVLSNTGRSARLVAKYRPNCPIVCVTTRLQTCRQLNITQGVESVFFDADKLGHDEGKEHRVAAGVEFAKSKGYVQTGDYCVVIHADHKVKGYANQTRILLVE
#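 In 50 mM imidazole pH 7.2 with 7 mM MgCl2, LmPK (0.1 nM) turned over PEP (0.5 mM) and ADP (0.1 mM) for 1 h at room temperature. Luciferase read-out of ATP.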
# Pf growth 96h: Primary qHTS for delayed death inhibitors of the malarial parasite plastid, 96 hour incubation | P. falciparum luciferase reporter growth, 96 h | Potency, µM (series often up to 28.7 µM), hits mostly inhibitors | 320,000 compounds, 6.9% hits | AID 504834, 2011
#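 Readout is luminescence from an integrated firefly luciferase in P. falciparum. Red cells, 2% hematocrit and 0.05% parasitemia final, were cultured with compound through two parasite generations (96 hours) at 37 C, 5% CO2.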
# Hits are given with their value; – = inactive; ? = inconclusive; · = no result shown. Unless noted, calls follow the shape of the dose curve; as a rule, active = well fitted inhibition curve with a large enough effect; inconclusive = small, poorly fitted or top-dose-only effect, or another doubt; inactive = no such curve, though single readings can be large or run the other way.
SMILES,Pf growth 48h,Shiga inhibitor,Cycloheximide cs,LmPK inh,Pf growth 96h
C#CCOCCOCCOCCNc1nc(N2CCN(C(=O)[C@H](Cc3ccc(O)cc3)n3cc([C@@H](N)C(C)CC)nn3)CC2)nc(N2CCN(C(=O)[C@H](Cc3cc4ccccc4[nH]3)n3cc([C@@H](N)CC(C)C)nn3)CC2)n1 (stereo not given in full),2.9µM,–,–,–,?
O=C(O)c1cccc(N/N=C/c2sc(N3CCOCC3)nc2-c2ccccc2)c1,?,176,128,–,5.2µM
O=C(OCCN(C1=NS(=O)(=O)c2ccccc21)c1ccccc1Cl)c1ccc(Cl)cc1,?,–,–,–,·
Cc1cccc(CN2CCCC(C(=O)Nc3ccccc3Oc3cccnc3)C2)c1 (stereo not given),9.3µM,–,–,–,–
C/C(=N\NC(N)=S)c1ccc2c(c1)OCCO2,–,42.9,26.5,–,?
Cc1cc(S(=O)(=O)N2CCOCC2)ccc1OCC(=O)NCc1ccccn1,–,–,–,–,–
CN(CC(=O)Nc1ccc(Cl)c(Cl)c1)C1CCCCC1,–,–,–,–,–
CN1C[C@@H]2C(c3ccc(C(F)(F)F)cc3)C3(c4ccccc4)CC2(C3)[C@H]1c1ccccc1 (stereo not given in full),?,–,–,–,?
COc1ccc(C2=NOC(C(=O)N3CCCCCC3)C2)cc1OC (stereo not given),–,–,–,–,–
Cc1ccc(C(=O)NNC(=O)C2CCN(c3nccc(C)n3)CC2)cc1,–,–,–,–,–
O=C(Nc1cccnc1)c1ccc(Cl)c(Cl)c1,?,·,23.9,–,6.57µM
COc1cccc(C2=NOC(C(=O)Nc3cc(C)on3)C2)c1 (stereo not given),–,–,–,–,–
Oc1ccccc1-c1nnc2n1CCCCC2,–,–,–,–,–
COc1ccc(CC(=O)O/N=C(\N)c2ccc(OC)cc2)cc1,–,71,64,–,–
COc1ccc(CCNC(=O)c2cc3c(=O)n4ccccc4nc3n(CCCN3CCOCC3)c2=N)cc1OC,2.33µM,–,–,–,2.08µM
Cc1ccc(/C=N/NC(=O)NC2CCCCC2)o1,–,41,21,–,–
COc1ccc(NC(=O)CSc2nnc(-c3cnccn3)n2C)cc1OC,–,–,–,–,–
COCCn1c(SCC(=O)NC2CCCCC2)nnc1-c1ccncc1,–,–,–,–,?
COc1cc(NCCCCCCCN)c2ncccc2c1,2.62µM,–,–,–,3.7µM
CCCCN(C(=O)CSc1nn(-c2ccc(F)cc2)c(=S)s1)c1c(N)n(CCCC)c(=O)[nH]c1=O,?,·,·,·,13µM
CC(C)CN(C(=O)COC(=O)CCC(=O)c1ccc(F)cc1)c1c(N)n(Cc2ccccc2)c(=O)[nH]c1=O,–,·,·,·,–
Cc1nc(-c2ccc3c(c2)OCCCO3)cs1,–,86.7,44.6,–,–
CCc1ccc(CNC(=O)CCC(=O)N2Cc3cccc(OC)c3Oc3ncccc32)cc1,?,–,–,–,–
CN(Cc1ccccc1)C(=O)c1ccc2c(c1)OCO2,–,–,15,–,?
NC(=O)/C(=N\OC(=O)c1ccco1)c1nc(-c2ccc(Br)cc2)cs1,–,–,–,–,–
SMILES,Pf growth 48h,Shiga inhibitor,Cycloheximide cs,LmPK inh,Pf growth 96h
Cc1ccc(C)c(NC(=S)NCCc2ccc(F)cc2)c1,13µM,–,–,–,?
N#C/C(=N\Nc1ccc(Cl)cc1)C(=O)c1ccsc1,–,53,31,–,–
CCCCC/C=C/C=C1/C(=O)C=C[C@@H]1C/C=C\CCCC(=O)O,·,–,–,·,·
CCCOC(=O)c1ccc(NC(=O)c2cn(CC)c3nc(C)ccc3c2=O)cc1,?,–,–,–,–
COC(=O)Cc1[nH]n(-c2ccccc2)c(=O)c1C(C)=Nc1ccccc1,–,–,–,–,–
CC(=O)c1c(C)[nH]c(C(=O)CN2C(=O)NC(C)(CCC(C)C)C2=O)c1C (stereo not given),–,–,–,–,?
CN(C)CCCNc1cc(C(C)(C)C)nc2c(-c3ccc(Cl)cc3)cnn12,?,53,40,–,?
C/C(=N\NC(=O)c1ccco1)c1ccc(NC(=O)C(F)(F)F)cc1,–,61,57,–,–
Cc1ccc(CNC(=O)c2cc(Cl)cc(Cl)c2)n1C,–,–,–,–,–
CN1CCN(c2nc3c(c(=O)n(C)c(=O)n3C)n2Cc2ccc(Cl)cc2)CC1,–,·,–,–,0.12µM
Cc1cc(C)c(C)c(OCCN2CCOCC2)c1,–,–,–,–,–
O=C(C[n+]1cc(-c2ccc(Cl)c(Cl)c2)n2c1CCC2)N1c2ccccc2Sc2ccccc21,2.6µM,–,–,–,?
O=C(NCCN1CCOCC1)c1ccc2c(c1)N(Cc1ccccc1F)C(=O)c1ccccc1S2(=O)=O,–,–,–,–,–
O=C(NCC1COc2ccccc2O1)c1cc2ccccc2o1 (stereo not given),?,65.1,31.0,–,?
O=C(CSc1ncn(-c2ccccc2)n1)Nc1ccc(Br)cn1,–,–,–,–,?
O=C(Cn1nnc(-c2ccccc2NC(=O)c2ccccc2)n1)Nc1ccc2c(c1)OCCO2,?,–,–,–,?
Nc1nc(-c2cc3c(cc2Cl)OCCO3)cs1,–,43.7,40.2,–,?
O=C(NC1CCCCCC1)C1CCC(=O)N(Cc2ccccc2F)C1 (stereo not given),?,–,27,–,?
O=C1[C@H]2[C@@H](c3ccc(F)cc3)N3C(=O)N(c4cccc(Br)c4)C(=O)[C@@]3(Cc3ccc(Cl)cc3)[C@H]2C(=O)N1C1CCCCC1,2.9µM,–,–,–,3.3µM
COc1ccc(N=Cc2[nH]c3ccccc3c2O)cc1,–,42,31,–,–
Cc1cc(Nc2cccc(F)c2)nc(-c2ccccc2O)n1,?,–,–,–,–
CCOC(=O)N1CCN(C/C(C)=C/c2ccccc2)CC1,–,–,–,–,–
CN1/C(=C\C=N\NC(=O)c2ccc(O)cc2)C(C)(C)c2ccccc21,–,–,–,–,?
COc1ccc(-c2cc(C(=O)N(C)CC(=O)Nc3ccccc3Br)c3ccccc3n2)cc1OC,8.3µM,·,·,·,9.3µM

# Screening results (PubChem BioAssay)
